Test results as given in PubChem BioAssay AID2314 (National Center for Advancing Translational Sciences (NCATS), 2010).
Out of some 300,000 compounds screened, about 37,000 (12%) were called active. The sample holds actives, similar compounds and a random draw of the others, so the mix is not that of the screen. Rule as the data show it: active = max response mostly above about 13% (no sharp cut-off); inactive = mostly below about 14%.

Experiment: Cycloheximide Counterscreen for Small Molecule Inhibitors of Shiga Toxin; also: read at 38.3 µM for the half of the compounds with a filed dose; 0% is about no effect
Conditions: cell reporter, cycloheximide protein synthesis inhibition counterscreen; active compounds read high
With `COc1cc(C(=O)NCc2nnc(SCC(=O)Nc3nc4ccc(C)cc4s3)o2)cc(OC)c1OC` the max response was 4.75% (inactive). With `COc1cc(/C(=C/c2ccccc2)c2ccccc2)c2c(c1)oc1ccccc12` the max response was -1.79% (inactive). For `Cc1nn(C(C)C(=O)N2CCOCC2)c(=O)c2nn(-c3ccccc3)c(C)c12` (configuration not stated), the max response was -8.4% (inactive). For `COc1cc(NC(=O)c2cccnc2SC)cc(OC)c1`, the max response was -1.86% (inactive). In the case of `Oc1ccc(Cl)cc1C1C=C(c2ccc3c(c2)OCO3)NC(c2ccc(F)c(Br)c2)N1` (configuration not stated), the max response is reported as 50.7% (active). With `O=C(COc1ccc(Cl)cc1)NCCSc1ccccc1` the max response was -2.45% (inactive). With `C/C(=N\NS(=O)(=O)c1ccc(Cl)cc1)c1ccc(NC(=O)c2ccco2)cc1` the max response was 34.2% (active). In the case of `Cc1c(CC(=O)NCC(=O)NCC(=O)O)c(=O)oc2cc3oc4c(c3cc12)CCCC4`, the max response is reported as -2.59% (inactive). With `COCc1cc(C)nc(SCC(=O)Nc2cccc(C)c2)c1C#N` the max response was 5.77% (inactive). For `CC1CCCCC1NC(=O)c1cn(C)c2ccc(S(=O)(=O)N3CCOCC3)cc2c1=O` (configuration not stated), the max response was 1.03% (inactive). With `Cc1cc(Cl)c2oc(C(=O)N3CCC(O)(c4ccccc4)CC3)c(C)c2c1` the max response was 4.04% (inactive). With `CC1CCCCN1C(=S)NCc1ccccc1` (configuration not stated) the max response was 0.333% (inactive). For `O=C(CN1CCN(c2ccc(Cl)cc2)CC1)N1CCCC1`, the max response was 6.76% (inactive). In the case of `COC(=O)CSc1nnc(NC(=O)CCc2ccccc2)s1`, the max response is reported as 14% (inactive). For `COc1ccc(-c2nc(CS(=O)CC(=O)NCc3ccccc3)c(C)o2)cc1OC` (configuration not stated), the max response was 4.98% (inactive). In the case of `Cc1cc2nc(SCCN3CCOCC3)[nH]c2cc1C`, the max response is reported as 32.3% (active). In the case of `COC(=O)c1ccc(C(=O)NC2CC(C)(C)Cc3c2cnn3-c2ccc(F)cc2)nc1` (configuration not stated), the max response is reported as 24.5% (active). For `CC(=O)Nc1ccc(NC(=S)NC(=O)/C=C/c2ccccc2)cc1`, the max response was 4.54% (inactive). With `O=C(NC1CCCC1)c1ccc(Br)s1` the max response was 19.5% (active). In the case of `COC(=O)c1sccc1NC(=O)COc1ccc(Cl)cc1`, the max response is reported as 18% (active). For `Cc1ccc(NC(=O)C2CC(c3ccc(F)cc3)=NO2)cc1` (configuration not stated), the max response was 4.66% (inactive). For `Cc1cc(C(=O)NCCc2ccc(Cl)cc2)n(-c2ccccc2)n1`, the max response was -0.868% (inactive). In the case of `COc1cc(/C=N/O)cc(Br)c1OS(=O)(=O)c1ccc(C)cc1`, the max response is reported as 1.45% (inactive). With `COc1ccc(NC(=O)NCc2ccc3c(c2)OCO3)c(OC)c1` the max response was -2.52% (inactive). In the case of `O=C(COC(=O)c1ccc(Oc2ccccc2)cc1)Nc1nnc(-c2ccccc2)o1`, the max response is reported as 13.5% (inactive). In the case of `C[n+]1ccc(/C=C/c2c[nH]c3ccccc23)cc1`, the max response is reported as 0.857% (inactive). With `CC(C)(C)c1ccc(CCC2OCC(CN3CCOCC3)O2)cc1` (configuration not stated) the max response was 16.4% (inactive). In the case of `COc1cccc(NC(=O)N2C3CCCC2CC(NC(C)=O)C3)c1` (configuration not stated), the max response is reported as -3.34% (inactive). For `CCc1ccc(-c2cc(C)no2)cc1S(=O)(=O)NCCc1ccc(S(N)(=O)=O)cc1`, the max response was -3.78% (inactive). For `CC(=O)Nc1cccc(NC(=O)c2c(-c3ccccc3)noc2C)c1`, the max response was -1.94% (inactive). With `C/C(=N\Nc1ncc(Cl)cc1Cl)c1ccc(S(=O)(=O)NCc2ccco2)cc1` the max response was 113% (active). For `NC(=O)C1=C[C@@H](c2csc3ccccc23)C[C@@H](OCc2ccc(CO)cc2)O1`, the max response was -2.5% (inactive). With `O=C(O)Cc1sc(-c2ccccc2)nc1-c1cccs1` the max response was 16.4% (inactive). For `CN(C(=O)COC(=O)c1nc(Cl)ccc1Cl)C1CCS(=O)(=O)C1` (configuration not stated), the max response was -1.17% (inactive). With `COc1cc(C(C(=O)NC2CCCC2)N(Cc2ccccc2)C(=O)c2snc(C(N)=O)c2N)ccc1O` (configuration not stated) the max response was -3.72% (inactive). In the case of `CCCCn1c(O)c(C(CC)=NCc2ccco2)c(=O)[nH]c1=O`, the max response is reported as -4.03% (inactive). For `CCc1ccc2nc(Nc3ncc(C(C)=O)c(C)n3)nc(C)c2c1`, the max response was 4.49% (inactive). For `Cc1[nH]c2ccccc2c1/C=N\NC(=O)Cn1nnc(-c2ccccc2)n1`, the max response was -0.477% (inactive). With `O=C(N/N=C/c1ccco1)c1ccc(C(=O)N/N=C/c2ccco2)o1` the max response was 11.6% (inactive). With `COc1ccc(C(=O)NNS(=O)(=O)c2ccc(C)cc2)cc1` the max response was -1.39% (inactive). For `COc1ccc(/C=N/NC(=O)c2ccc3c(c2)OCCO3)c(OC)c1`, the max response was 56% (active). With `Cc1ccc(S(=O)(=O)NCCC(=O)Nc2ccc(C)c(Cl)c2)cc1C` the max response was -4.03% (inactive). With `Cc1ccc(NS(=O)(=O)c2cc3c(cc2C)NC(=O)CO3)cc1` the max response was -3.17% (inactive). For `Cc1ccccc1OCC(=O)N(Cc1cccc(F)c1)C1CCS(=O)(=O)C1` (configuration not stated), the max response was -13% (inactive). In the case of `CC(=O)c1c(C)oc2ccc(NS(=O)(=O)c3ccc(C(=O)O)cc3)cc12`, the max response is reported as -0.66% (inactive). For `O=C(O)CCn1cc(/C=C/C(=O)c2ccc(Cl)cc2)c(-c2cccc(Br)c2)n1`, the max response was 0.455% (inactive). In the case of `COc1cccc(Cn2cc(/C=N/NC(=O)c3cc(O)cc(O)c3)c3ccccc32)c1`, the max response is reported as 7.8% (inactive). In the case of `CC1CCCN(CC(O)COc2ccc3c(c2)OCO3)C1` (configuration not stated), the max response is reported as 4.28% (inactive). In the case of `COCCCNS(=O)(=O)c1cccc(S(=O)(=O)c2cccc(S(=O)(=O)NCCCOC)c2)c1`, the max response is reported as -2.51% (inactive). With `CCOC(=O)c1ccc(NC(=O)CSc2ncccn2)cc1` the max response was 26.6% (active). With `O=C1c2ccccc2C(=O)C1c1ccccc1` the max response was 6.52% (active). In the case of `CCCC(C(=O)n1nc(C)cc1C)C(NS(=O)(=O)c1ccc(C)cc1)c1ccccc1` (configuration not stated), the max response is reported as 8.08% (inactive). With `Nc1nnnn1/N=C/c1cccs1` the max response was -4.55% (inactive). In the case of `COc1ccc(OC)c(Nc2nc(-c3ccc(O)c(O)c3)cs2)c1`, the max response is reported as 0.815% (inactive). In the case of `CCC1(CC)NC(=O)N(Cc2nc3ccccc3s2)C1=O`, the max response is reported as 19.8% (active). With `Cc1cccc(NC(=O)c2cc(N3C(=O)CCC3=O)ccc2Cl)n1` the max response was -1.19% (inactive). For `CC(C)n1c(CN2CCN(Cc3ccccc3)CC2)nc2ccccc21`, the max response was -2.09% (inactive).
